A number with no mark means an inactive call. No rule for the calls is given here.
The molecules below were run against Pantothenate synthetase (Mycobacterium tuberculosis (strain ATCC 25618 / H37Rv)) (UniProt P9WIL5) (assay: Recombinant Mtb pantothenate synthetase (PanC) inhibitors, coupled enzyme, confirmatory (AID 375;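 also: 0% = full reaction with vehicle and 100% = no enzyme background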)). Details: coupled enzyme assay; at 10 µM, active compounds read high.
Pantothenate synthetase (Mycobacterium tuberculosis (strain ATCC 25618 / H37Rv)), sequence (P9WIL5 whole entry, looked up): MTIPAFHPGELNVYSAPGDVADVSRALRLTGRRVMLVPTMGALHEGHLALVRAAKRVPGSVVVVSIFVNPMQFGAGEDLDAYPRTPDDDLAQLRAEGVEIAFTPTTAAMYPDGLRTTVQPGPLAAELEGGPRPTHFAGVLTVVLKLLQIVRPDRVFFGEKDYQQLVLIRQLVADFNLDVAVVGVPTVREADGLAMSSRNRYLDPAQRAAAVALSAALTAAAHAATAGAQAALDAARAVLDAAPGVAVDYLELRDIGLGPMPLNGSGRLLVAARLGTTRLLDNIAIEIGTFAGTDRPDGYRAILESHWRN
Molecule `Cc1nnc(SCc2nc3ccccc3s2)n1-c1ccccc1` has an inhibition of 3%. In the case of `Cn1c(=O)[nH]c(=O)c2c1nc(NCCCn1ccnc1)n2Cc1ccccc1`, the inhibition is reported as 0%. `O=C(Nc1cnn(C23CC4CC(CC(C4)C2)C3)c1)c1cnn2c(C(F)(F)F)cc(-c3ccco3)nc12` gave an inhibition of 0%. In the case of `CCC(OC(=O)c1cccs1)C(=O)NCc1ccco1` (stereo not drawn), the inhibition is reported as 0%. `COc1cc(-c2nc(S(=O)(=O)c3ccc(C)cc3)c(N(C)C)o2)cc(OC)c1OC` gave an inhibition of 3%. Work on `Cc1cc(=O)[nH]c(=S)n1-c1ccccc1` yielded an inhibition of 17%. `CCOc1ncccc1C(=O)Nc1ccc(Cl)cc1` was tested, and the inhibition was 2%. Molecule `CCCn1nc(NC(=O)c2cccs2)c2cc3cc(OC)ccc3nc21` has an inhibition of 0%. Molecule `CCCOc1cc(C)c(S(=O)(=O)N2CCN(C)CC2)cc1C` has an inhibition of 4%. In the case of `COc1cccc(-c2cc(C(=O)N3CCc4ccccc4C3)no2)c1`, the inhibition is reported as 10%. For `Cc1nc(N)[nH]c(=O)c1CCC(=O)OCC(C)C`, the inhibition was 0%. Work on `CCOc1ccc(NC(=O)CN2CCN(CC(=O)Nc3ccc(F)c(F)c3)CC2)cc1` yielded an inhibition of 0%. With `COc1ccccc1N1CCN(C(=O)CSc2nc(-c3ccccc3)cc(=O)[nH]2)CC1` the inhibition was 1%. Molecule `Cc1cc(C)nc(SCc2nnc(SCc3ccccc3Cl)o2)n1` has an inhibition of 0%. Work on `Cc1ccccc1-n1nc(C)c2cc(C(=O)NCc3cccnc3)sc21` yielded an inhibition of 0%. Molecule `CN=Cc1cc(-c2ccccc2)sc1O` has an inhibition of 0%. In the case of `COc1ccc(-c2nnc3sc(C(C)N4C(=O)c5ccccc5C4=O)nn23)cc1` (stereo not drawn), the inhibition is reported as 0%. Work on `COC(=O)c1ccc(C)c(NS(=O)(=O)c2ccc3c(c2)OCCO3)c1` yielded an inhibition of 0%. `COCCCNC(=O)Cn1cc2c(n1)CCC(C)C2` (stereo not drawn) gave an inhibition of 3%. `O=C1CC(N2CCN(C3CCc4ccccc4C3)CC2)C(=O)N1c1ccccc1` (stereo not drawn) gave an inhibition of 0%. With `COC(=O)c1cc(=O)n2c(-c3ccc(OC)cc3)csc2n1` the inhibition was 3%. `CCOC(=O)N1CCC(NC(=O)CCC(=O)N2CC(C)Oc3ccc(Cl)cc32)CC1` (stereo not drawn) was tested, and the inhibition was 2%. For `COc1cc(OC)c(C(=O)Nc2ccc(N(C)C)cc2)cc1OC`, the inhibition was 4%.

Source: PubChem BioAssay
